These results are taken from PubChem BioAssay (NCI).

Test systems include HCT-15 colon; HT29 colon; SNB-75 CNS; SNB-19 CNS; U251 CNS; PC-3 prostate; SK-MEL-5 melanoma; UACC-62 melanoma; LOX IMVI melanoma; SK-MEL-28 melanoma.
Holding throughout (test): NCI-60 one-dose screen, 48 h (100 = growth as untreated, 0 = no growth, -100 = all killed)
What all share (settings): 10 µM unless noted

The panel holds about 83,000 compounds, 20% with a hit somewhere; the sample as a whole holds those more often.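 Treatment: one concentration, 48 hours, 96-well format. Scoring: percent growth, with anything below 10 considered active.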 A number with no mark means an inactive call. Activity calls are given as the source filed them.

For `CC(C)CCSc1nc(-c2ccc(F)cc2)c(C#N)c(N2CCCCC2)n1`, the growth in the assay on HCT-15 colon was 97.7%; with HT29 colon it was 83.2%; with SNB-75 CNS, 94.2%; in the assay with SNB-19 CNS, 102%; with U251 CNS, 93.6%; in the assay with PC-3 prostate it was 89.2%. Besides, the growth in the assay on SK-MEL-5 melanoma was 95.8%; in the assay with UACC-62 melanoma, 70.3%; in the assay on LOX IMVI melanoma it was 93%; with SK-MEL-28 melanoma it was 96.3%.

Regarding `C=C1C(=O)O[C@H]2[C@H]1CC/C(COC(=O)N[C@@H](Cc1c[nH]c3ccccc13)C(=O)OC)=C\CC[C@@]1(C)O[C@@H]21`, the growth with HCT-15 colon is -12.1% (active); in the assay with HT29 colon, -29.5% (active); with SNB-75 CNS it was 68.7%; with SNB-19 CNS, 66.8%; with U251 CNS, 25.3%; in the assay on PC-3 prostate, 33.3%. Besides, the growth was 21.8% with SK-MEL-5 melanoma, 27.8% in the assay on UACC-62 melanoma, -38.5% (active) with LOX IMVI melanoma and 6.71% (active) in the assay on SK-MEL-28 melanoma.

In the case of `CCOCCNc1ccc(S(=O)(=O)c2ccc(N)cc2)cc1N`, the growth was 109% in the assay with HCT-15 colon; 114% in the assay with HT29 colon; 96.7% in the assay with SNB-75 CNS; 114% with SNB-19 CNS; 98.2% in the assay on U251 CNS; 111% in the assay on PC-3 prostate. Besides, the growth in the assay with SK-MEL-5 melanoma is 102%; in the assay on UACC-62 melanoma it was 95.1%; in the assay with LOX IMVI melanoma it was 91.1%; in the assay with SK-MEL-28 melanoma, 112%.

In the case of `CCOC(=O)C1C(=O)C=C(c2ccccc2)CC1c1sc(N(C)Cc2ccccc2)nc1Cl` (stereo not given), the growth in the assay with HCT-15 colon was 94.3%; with HT29 colon it was 91.2%; in the assay on SNB-75 CNS, 89.1%; in the assay with SNB-19 CNS, 89.7%; in the assay with U251 CNS, 92.7%; in the assay on PC-3 prostate it was 76.4%. Also, the growth with SK-MEL-5 melanoma is 92.7%; in the assay on UACC-62 melanoma it was 61.4%; with LOX IMVI melanoma, 88.2%; in the assay on SK-MEL-28 melanoma, 109%.

For the compound `CN1C(=O)C(C(=O)/C=C/c2ccccc2C(=O)O)C(=O)N(C)C1=O`, the growth was 110% in the assay on HCT-15 colon; 98.8% with HT29 colon; 86.7% in the assay with SNB-75 CNS; 105% with SNB-19 CNS; 97% in the assay on U251 CNS; 96.4% in the assay on PC-3 prostate. The growth is 108% in the assay with SK-MEL-5 melanoma, 95% in the assay on UACC-62 melanoma, 94.7% with LOX IMVI melanoma and 109% with SK-MEL-28 melanoma.

As for `COc1ccc(/C=C/c2nc3ccccc3c(=O)n2-c2ccc(C#Cc3ccc(C(C)(C)C)cc3)cc2C)c(OC)c1`, the growth in the assay on HCT-15 colon is 59.3%; in the assay with HT29 colon, 78%; in the assay on SNB-75 CNS, 99.4%; with SNB-19 CNS it was 105%; in the assay with U251 CNS it was 75.3%; in the assay on PC-3 prostate, 53%. The growth with SK-MEL-5 melanoma was 69.7%; in the assay with UACC-62 melanoma, 72.6%; in the assay with LOX IMVI melanoma, 80%; with SK-MEL-28 melanoma it was 109%.

Regarding `COc1ccc(-c2cnc(-c3ccncc3-c3cccc(OC)c3)o2)cc1`, the growth with HCT-15 colon was 7.4% (active); in the assay on HT29 colon, -36.6% (active); with SNB-75 CNS, 41.2%; in the assay on SNB-19 CNS, 25.8%; in the assay with U251 CNS, 24.3%; in the assay on PC-3 prostate it was 16.9%. The growth was -20.4% (active) in the assay with SK-MEL-5 melanoma, 24.9% in the assay on UACC-62 melanoma, 27.3% in the assay on LOX IMVI melanoma and 57.6% with SK-MEL-28 melanoma.

Take `O=c1c2cc(Cl)ccc2oc2ccc(OCCCCCN3CCCCC3)cc12`: the growth was -14.7% (active) in the assay on HCT-15 colon; -27.9% (active) in the assay with HT29 colon; 102% in the assay with SNB-75 CNS; 77.5% with SNB-19 CNS; 46% with U251 CNS; 69.1% in the assay on PC-3 prostate. Besides, the growth was -26.2% (active) with SK-MEL-5 melanoma, -52.7% (active) with UACC-62 melanoma, -6.06% (active) in the assay with LOX IMVI melanoma and 12% in the assay with SK-MEL-28 melanoma.

Consider `CN1C(=O)N(C)C2C1NN=c1s/c(=C\c3ccc(C(F)(F)F)cc3)c(=O)n12` (stereo not given), for which the growth in the assay with HCT-15 colon was 24.2%; in the assay on HT29 colon, 9.64% (active); in the assay on SNB-75 CNS, 7.43% (active); in the assay on SNB-19 CNS, 30%; in the assay with U251 CNS, 21.6%; in the assay on PC-3 prostate it was 18.8%. For the same compound, the growth is 4.36% (active) in the assay on SK-MEL-5 melanoma, 26.7% in the assay with UACC-62 melanoma, 36.6% in the assay with LOX IMVI melanoma and 60.4% with SK-MEL-28 melanoma.

Regarding `Cc1c2c(cc3c1[nH]c1ccccc13)C=NCC2`, the growth in the assay with HCT-15 colon was 95.1%; in the assay with HT29 colon, 61.2%; with SNB-75 CNS, 84%; in the assay with SNB-19 CNS it was 93.4%; with U251 CNS, 92.5%; with PC-3 prostate, 91%. Also, the growth in the assay on SK-MEL-5 melanoma was 88.1%; in the assay on UACC-62 melanoma it was 107%; in the assay with LOX IMVI melanoma, 87.4%; with SK-MEL-28 melanoma it was 118%.

In the case of `O=C(Nc1ccc(Br)cc1)Nc1cccc(Br)c1`, the growth was 15.4% in the assay on HCT-15 colon; 28.2% in the assay on HT29 colon; 85% in the assay with SNB-75 CNS; 29.2% in the assay with SNB-19 CNS; 28.4% in the assay with U251 CNS; 4.68% (active) with PC-3 prostate. The growth was 65.3% in the assay with SK-MEL-5 melanoma, 5.82% (active) in the assay with UACC-62 melanoma, 33% with LOX IMVI melanoma and 43.7% with SK-MEL-28 melanoma.

Regarding `C=C(c1ccc(C(=O)NCCCn2ccnc2)cc1)c1cc2c(cc1C)C(C)(C)CCC2(C)C`, the growth with HCT-15 colon was 21.1%; in the assay with HT29 colon, 16.1%; in the assay on SNB-75 CNS, 41.4%; in the assay with SNB-19 CNS it was 48.4%; in the assay on U251 CNS it was 12.1%; with PC-3 prostate it was -6.2% (active). In addition, the growth was 0.58% (active) in the assay on SK-MEL-5 melanoma, 66.7% in the assay on UACC-62 melanoma, -25.7% (active) in the assay on LOX IMVI melanoma and 6.96% (active) in the assay on SK-MEL-28 melanoma.

For `CCn1c(Cc2ccccc2Nc2c(Cl)cccc2Cl)nnc1SCC(=O)Nc1cccc(OC)c1`, the growth in the assay on HCT-15 colon was 78.9%; with HT29 colon, 68.6%; in the assay on SNB-75 CNS, 86.2%; in the assay with SNB-19 CNS it was 79.4%; in the assay with U251 CNS, 86.1%; with PC-3 prostate, 56.1%. Also, the growth is 91.6% with SK-MEL-5 melanoma, 33.6% with UACC-62 melanoma, 79.9% with LOX IMVI melanoma and 96.4% with SK-MEL-28 melanoma.

Take `O=C(CC(=O)C(F)(F)C(F)(F)C(F)(F)F)c1cc2ccccc2o1`: the growth is 108% in the assay on HCT-15 colon; 103% in the assay on HT29 colon; 92.2% in the assay with SNB-75 CNS; 107% in the assay on SNB-19 CNS; 97.5% with U251 CNS; 91.1% with PC-3 prostate. The growth in the assay on SK-MEL-5 melanoma is 106%; in the assay with UACC-62 melanoma, 104%; in the assay with LOX IMVI melanoma, 92.4%; in the assay with SK-MEL-28 melanoma, 105%.

Take `COc1cc2c(c(OC)c1O)C(=O)C(OC)C(c1ccc(O)c(O)c1)O2` (stereo not given): the growth is 3.6% (active) with HCT-15 colon; 46.8% with HT29 colon; -8.14% (active) in the assay on SNB-75 CNS; 21% with SNB-19 CNS; 15.4% in the assay with U251 CNS; -22.3% (active) in the assay on PC-3 prostate. Besides, the growth in the assay with SK-MEL-5 melanoma was -23.6% (active); with UACC-62 melanoma it was 29.3%; with LOX IMVI melanoma it was 12.9%; in the assay with SK-MEL-28 melanoma it was 56.2%.

Regarding `C=C1C(=O)O[C@H]2[C@H]1CC/C(COC(=O)NCc1cn(C)c3ccccc13)=C\CC[C@@]1(C)O[C@@H]21`, the growth was -45.8% (active) in the assay with HCT-15 colon; -62% (active) in the assay on HT29 colon; 50% in the assay on SNB-75 CNS; 54.2% with SNB-19 CNS; 0.165% (active) in the assay on U251 CNS; 8.71% (active) with PC-3 prostate. For the same compound, the growth in the assay on SK-MEL-5 melanoma is 10.6%; in the assay on UACC-62 melanoma, -41% (active); in the assay on LOX IMVI melanoma, -65% (active); in the assay on SK-MEL-28 melanoma, -14.6% (active).

Regarding `CC(C)CCC(=O)[C@@H](C)[C@H]1[C@@H](OC2OCC(O)C(O)C2NS(C)(=O)=O)C[C@H]2[C@@H]3CC=C4C[C@@H](O)CC[C@]4(C)[C@H]3CC[C@]12C` (stereo not given in full), the growth in the assay on HCT-15 colon is 14%; in the assay with HT29 colon, 19.6%; in the assay on SNB-75 CNS it was 22.2%; with SNB-19 CNS, 32.1%; in the assay on U251 CNS, 5.29% (active); in the assay with PC-3 prostate, 4.46% (active). Moreover, the growth with SK-MEL-5 melanoma is 7.33% (active); in the assay on UACC-62 melanoma, -22% (active); in the assay with LOX IMVI melanoma, 21.9%; in the assay on SK-MEL-28 melanoma, -36.1% (active).

Consider `Cc1ccc2c(C)c3c(ccc4ccccc43)c[n+]2c1`, for which the growth is 95.8% in the assay with HCT-15 colon; 88.1% in the assay with HT29 colon; 65% in the assay on SNB-75 CNS; 24% in the assay on SNB-19 CNS; 24.5% in the assay on U251 CNS; 52.9% in the assay on PC-3 prostate. The growth is -25.6% (active) with SK-MEL-5 melanoma, 74.2% in the assay with UACC-62 melanoma, 91.9% with LOX IMVI melanoma and 77.8% in the assay on SK-MEL-28 melanoma.

Consider `O=C(N/N=C/c1ccccc1O)c1ccncc1`, for which the growth with HCT-15 colon was 28.5%; in the assay on HT29 colon, 42.7%; with SNB-75 CNS, 86.2%; in the assay with SNB-19 CNS it was 66.6%; with U251 CNS, 39.2%; with PC-3 prostate, 69.5%. For the same compound, the growth in the assay with SK-MEL-5 melanoma was 75.5%; in the assay with UACC-62 melanoma it was 33.5%; in the assay with LOX IMVI melanoma it was 50.8%; in the assay on SK-MEL-28 melanoma, 61.1%.

With `CCCCCCCCOC(=O)C(C)OC(=O)OCCOCCOC(=O)OC(C)C(=O)OCCCCCCCC` (stereo not given), the growth was 111% in the assay with HCT-15 colon; 115% in the assay with HT29 colon; 102% in the assay with SNB-75 CNS; 104% in the assay on SNB-19 CNS; 106% in the assay with U251 CNS; 87.7% with PC-3 prostate. The growth with SK-MEL-5 melanoma was 107%; in the assay with UACC-62 melanoma, 94.2%; with LOX IMVI melanoma it was 101%; in the assay on SK-MEL-28 melanoma, 106%.
